# TSHR antag – blocks TSH signaling through the human TSH receptor | P16473 | TSHR-expressing cells, TSH-stimulated cAMP HTRF, 2 h; active compounds read low | activity change, negative = inhibition, % at 11.5 µM | 0.2% of 330,000 active | AID 504810;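 active = activity change below a set negative limit, meaning inhibition stronger than a set level, cut at about -70% in these data; inconclusive = activity change between two set negative limits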; also: % is scaled to controls: 0 for no effect and ±100 for the full control effect
# Target sequence (P16473 whole entry, looked up): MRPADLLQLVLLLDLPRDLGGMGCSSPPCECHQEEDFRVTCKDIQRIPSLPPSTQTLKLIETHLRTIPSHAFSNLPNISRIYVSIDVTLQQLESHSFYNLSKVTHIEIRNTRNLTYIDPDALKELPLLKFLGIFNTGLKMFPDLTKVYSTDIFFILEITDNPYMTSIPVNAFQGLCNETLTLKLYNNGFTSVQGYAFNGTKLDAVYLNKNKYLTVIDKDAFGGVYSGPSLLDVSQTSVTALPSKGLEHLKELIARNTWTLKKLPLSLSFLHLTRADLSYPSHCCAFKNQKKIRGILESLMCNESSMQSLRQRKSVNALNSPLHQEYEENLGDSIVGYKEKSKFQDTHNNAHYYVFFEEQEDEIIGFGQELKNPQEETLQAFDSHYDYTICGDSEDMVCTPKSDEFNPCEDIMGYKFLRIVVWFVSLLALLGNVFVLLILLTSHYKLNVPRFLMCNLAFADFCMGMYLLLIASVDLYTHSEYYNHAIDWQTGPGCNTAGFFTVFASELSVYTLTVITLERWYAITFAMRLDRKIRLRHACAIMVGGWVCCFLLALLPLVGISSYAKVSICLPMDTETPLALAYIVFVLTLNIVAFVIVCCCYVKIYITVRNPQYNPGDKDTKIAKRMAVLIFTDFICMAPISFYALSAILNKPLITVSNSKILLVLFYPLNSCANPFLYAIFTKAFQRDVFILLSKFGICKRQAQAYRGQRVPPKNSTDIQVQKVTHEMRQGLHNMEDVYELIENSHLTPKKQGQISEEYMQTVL
#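 Freshly harvested TSHR cells receive pin-tooled compound, then EC80 TSH at 4nM final. After 2 hours at 37 deg C, antibody in lysis buffer and cAMP-d2 are added; 30 minutes at ambient temperature precede the HTRF read.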
# pAkt inh – blocks phosphorylation of Akt | activity change, % for hits at 50 µM | 0.32% of 360,000 active | AID 651550 | Neuro2A IGF-stimulated pAkt S473 HTRF, 20 min; active compounds read low; in the data active = activity change below about -80%; inconclusive = mostly about -51% to -80%; also: % is scaled to controls: 0 for no effect and ±100 for the full control effect
#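 Neuro2A cells (4,500/well, DMEM with 0.5% FBS) were treated with compound at a single 50 µM final concentration, stimulated with 6 nM IGF for 20 min at 37 °C, and lysed. Phospho-Akt Ser473 was read by HTRF as 665/615 ratio ×10^4.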
# gsp agonist – gsp mutant agonism | gsp mutant cells, cAMP HTRF, 30 min | Potency, µM (series often up to 76.9 µM), for inactives: top-dose activation (cAMP increase), most hits filed as activators | 0.13% of 340,000 active | AID 624287; active = well fitted activation curve with a large enough effect; inconclusive = small, poorly fitted or top-dose-only effect, or another doubt; inactive = no such curve, though single readings can be large or run the other way; cell line not stated here;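 also: phosphodiesterase inhibitor Ro 20-1724 added with compounds to block cAMP breakdown; potency is read from the fitted curve at half-maximal effect; nearly all actives have a fitted effect of over 60% in size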
#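 Cells stably selected in G418 were plated at 2000/well, grown 16-24 hr, then given compounds in DMSO with the PDE inhibitor […] (300 uM solution added) for 30 min at 37C; cAMP was read by HTRF.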
# gsp antag – antagonizes gsp, the McCune-Albright syndrome mutation | gsp-mutant cells, cAMP HTRF, 30 min | Potency, µM (titrated, usually from 76.9 µM), for the others: at the highest dose activity change, negative = inhibition, actives largely listed as inhibitors | 0.4% of 340,000 active | AID 624288; calls by dose curve; cell line not stated here;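 also: intracellular cAMP measured with PDE inhibitor Ro 20-1724 present during compound exposure; potency is read from the fitted curve at half-maximal effect; % is scaled to controls: 0 for no effect and ±100 for the full control effect; nearly all actives have a fitted effect of over 65% in size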
#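 Cells, 2000/well, grown 16–24 h in DMEM 10% FBS with 0.5 mg/ml G418, then compounds plus […] (300 uM addition stock), 30 min at 37C. cAMP read by HTRF (cAMP-d2 and anti-cAMP antibody-K in lysis buffer) after 30 min RT.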
# RXFP1 antagonist – blocks the human relaxin receptor RXFP1. activity change, negative = inhibition, % at 57.5 µM. HEK293-RXFP1, relaxin-stimulated cAMP HTRF, 30 min; active compounds read low. Q9HBX9. 0.59% of 350,000 active;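 active = activity change of -60% or lower, but not beyond a set lower limit; inconclusive = change between -60% and -40%, or beyond the set limit; inactive = change above -40%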; also: % is scaled to controls: 0 for no effect and ±100 for the full control effect
# RXFP1 ag – activates the human relaxin receptor RXFP1; Potency, µM (series often up to 57.5 µM), inactives show top-dose activation, most hits filed as activators; AID 2676; 0.3% of 370,000 active; HEK293T-RXFP1 cAMP TR-FRET, 30 min; response scale: percent of porcine relaxin response, buffer zero; Q9HBX9; active = well fitted activation curve with a large enough effect; inconclusive = small, poorly fitted or top-dose-only effect; also: potency is read from the fitted curve at half-maximal effect; % is scaled to controls: 0 for no effect and ±100 for the full control effect; nearly all actives have a fitted effect of over 60% in size
#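 HEK293 cells stably expressing RXFP1, treated 30 min at 37C with compounds plus PDE4 inhibitor Ro 20174; cAMP measured by HTRF TR-FRET. Normalized to buffer and 29 nM porcine relaxin; EC50 by Hill fit.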
# Starred values were filed as active, the others as inactive; i = inactive; ? = inconclusive; nt = no result given; ! = a repeat was not active; [ ] = remark or other dose. Compounds with a hit are over-represented: about 1.3% of the library has one in this group of screens.
SMILES,TSHR antag,pAkt inh,gsp agonist,gsp antag,RXFP1 antagonist,RXFP1 ag
O=C(COc1c(Br)cc(Br)c2cccnc12)N1CCc2ccccc2C1,-7,i,?,-12%,-5,18%
Cc1ccc(NS(=O)(=O)c2ccc3c(c2)CCN3C(=O)C2CC2)c(C)c1,nt,nt,nt,nt,nt,4%
O=C(Nc1cccc(C(F)(F)F)c1)C1(c2ccccc2)CC1,4,i,?,-16%,-9,0%
O=C(c1ccc(NS(=O)(=O)c2ccccc2)cc1)N1CCCC1,-10,-118%*,-1%,1%,5,3%
C/C=C/c1ccc(OCC(=O)O)c(OC)c1,10,i,11%[15.4 µM],-2%,-11,0%
O=S(=O)(c1ccc(=S)[nH]c1)N1CCN(Cc2ccccc2)CC1,1,i,-1%[15.4 µM],5%,-66*,nt
O=C(Nc1ncc(S(=O)(=O)c2ccc([N+](=O)[O-])cc2)s1)c1cccc2ccccc12,-82*,i,-3%,0%,-6,1%
C/C(=N\NC(=O)C1CC1)c1ccc(OC(F)F)cc1,6,i,-6%[15.4 µM],-2%,2,3%
C=CCOc1cccc(C(=O)N2CCC(CCC(=O)NC3CC3)CC2)c1,1,nt,0%,2%,5,3%
CN(C)C(=O)c1ccc(NC(=O)COC(=O)C2(c3ccccc3)CCCC2)cc1,nt,i,-31%,-16%,6,nt
CN1C(=O)C(CC(=O)N2CCN(C(c3ccccc3)c3ccccc3)CC2)N(C)C1=O (stereo unspecified),-9,-115%*,-47%,13%,-1,0%
CCOC(=O)N1CCN(C(=O)CSc2ccc3nnc(-c4cccnc4)n3n2)CC1,12,i,?,-7%,-1,14µM*
COc1ccc2cc(CCNC(=O)c3cc4ccccc4o3)c(=O)[nH]c2c1,-11,i,24%,?,-13,-1%
O=C(CSc1nnc(-c2cccnc2)o1)Nc1nccs1,nt,i,-1%[15.4 µM],8%,-10,-1%
O=C(/C=C/c1ccc(Cl)cc1Cl)NC(=S)Nc1ccc(CN2CCOCC2)cc1,30,i,-35%,-11%,-7,-1%
O=C(CCCn1c(=S)[nH]c2ccsc2c1=O)NC1CCCCC1,4,i,?,-12%,?,13%
O=C(c1ccc2nc(-c3ccco3)c(-c3ccco3)nc2c1)N1CCN(c2ccccc2)CC1,-17,i,0%,-21%,-27,0%
O=C(CCc1ccc(S(=O)(=O)N2CCOCC2)cc1)Nc1nc(COc2ccccc2)cs1,-42,nt,0%,28µM*,0,0%
COc1ccc(C2C=C(c3ccc(C)cc3)Nc3c(C(=O)Nc4ccccc4)cnn32)cc1 (stereo unspecified),nt,nt,nt,nt,-3,-1%
COc1ccc(N(C)S(=O)(=O)c2ccc3c(c2)CCN3C(=O)C2CC2)c(OC)c1,15,i,-33%,28µM*,-8,2%
CCCN(CC(=O)Nc1ccccc1C)C(=O)/C=C/c1ccc(OCC)c(OC)c1,9,i,-6%,3%,-5,0%
CCN(CC)C(=O)C(Oc1ccc(S(=O)(=O)N2CCCC2)cc1[N+](=O)[O-])c1ccccc1 (stereo unspecified),5,i,-32%,2%,15,5%
Cc1cc(=S)c2cccc(C)c2[nH]1,-1,i,32%[15.4 µM],5%,20,22µM*
O=C(Nc1ccc(C(F)(F)F)cc1)C1(c2ccccc2)CC1,9,i,11%[15.4 µM],-8%,-63*,-2%
COc1ccc(OCC(=O)Nc2cccc(-c3nc4ccccc4o3)c2)cc1,-16,i,3%,13%,-6,3%
SMILES,TSHR antag,pAkt inh,gsp agonist,gsp antag,RXFP1 antagonist,RXFP1 ag
C=CCn1c(C2CC2)n[nH]c1=S,-6,i,1%,-3%,0,2%
O=C(COc1ccc(Br)cc1Br)NC(=S)N1CCCc2ccccc21,2,-92%*,-35%,-3%,-13,0%
CC(=O)N1CCCc2cc(S(=O)(=O)NCc3ccccc3Cl)ccc21,nt,nt,nt,nt,-16,0%
CC/C(=N/O)C(=O)c1ccc(Br)cc1,0,i,-2%[15.4 µM],8%,-88*,-1%
Cc1onc(-c2c(Cl)cccc2Cl)c1C(=O)Cl,nt,nt,nt,nt,-3,nt
O=C(CSc1nc2ccc([N+](=O)[O-])cc2[nH]1)NC1CCCCC1,-13,i,30%,28µM*,-3,0%
N#C/C(=C(/O)c1ccco1)c1nc2ccccc2s1,-22,i,-16%,35µM*,3,6%
CO/N=C(\C(=O)N[C@@H]1C(=O)N2C(C(=O)O)=C(CSc3nc(=O)c(O)nn3C)CS[C@H]12)c1csc(N)n1,nt,nt,nt,nt,-23,nt
O=C(COC(=O)C1CCCC1)Nc1cccc(Cl)c1Cl,0,i,37%,6%,-74*,nt
CCOC(=O)CNC(=O)CSc1nc2c(C)cccc2cc1CC,-8,i,?,8%,15,14µM*
CCC1S/C(=C(\C#N)C(=O)NCc2ccco2)N(c2ccc(F)cc2)C1=O (stereo unspecified),-3,i,13%,2%,-12,0%
COc1ccc2nc(SCc3nc(N)nc(Nc4ccccc4)n3)[nH]c2c1,-14,-102%*,18%,26%,-1,1%
NC(=S)N/N=C\c1ccc(-c2cccc(Cl)c2Cl)o1,-7,-122%*,-5%,-6%,-28,-2%
COC(=O)C1=C(C)NC(C)=C(C(=O)OC)C1C1CC=CCC1 (stereo unspecified),53,-130%*,0%,-3%,2,0%
CC(C)C[C@H](NC(=O)N1CCn2c1nc1ccccc12)C(=O)NC1CCCCC1,-8,i,38%,11%,-67*,1%
CCOc1cc(CNCc2ccccc2)ccc1OCc1ccc(Cl)cc1,3,i,-54%,6%,-96*,-3%
O=C(CCN1CCOCC1)c1ccc2c(c1)OCCO2,-25,nt,7%,-8%,-6,1%
Cc1ccc(-c2nn(-c3ccccc3)cc2/C=N/n2c(-c3cccs3)n[nH]c2=S)cc1,-9,i,-5%[15.4 µM],?,-96*,2%
CC1(CCc2ccccc2)NC(=O)N(Cc2nnc(-c3ccccc3Br)o2)C1=O (stereo unspecified),-4,-108%*,0%,-6%,-4,3%
CC(=O)Nc1ccc(NC(=O)C(C)OC(=O)CCCN=C2NS(=O)(=O)c3ccccc32)cc1 (stereo unspecified),9,i,-50%,6%,0,-1%
C=C1C(=O)C23C(O)C1CCC2C12CCCC(C)(COC(C)=O)C1C(O)C3(O)OC2 (stereo unspecified),nt,i,-3%,-5%,-117*,nt
